Source: PubChem BioAssay (NCI)
The panel holds about 79,000 compounds, 15% with a hit somewhere; the sample as a whole holds those more often. Values without a mark were called inactive. Active and inactive are the calls of the source. No stated cut-off is given here; in the data, active means growth inhibition above about 70%; inactive means the rest.

Experiment: NCI Yeast Anticancer Drug Screen. Data for the rad50 strain (AID 155);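 further: 0% = growth of vehicle-only cultures of the same strain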
Settings: S. cerevisiae rad50 strain growth inhibition; at 50.0 µM; active compounds read high
Outline: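 Compounds were tested on a yeast strain with an engineered DNA damage repair alteration; the reported value is growth inhibition normalised to vehicle treatment.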

SMILES	growth inhibition
CCC(C)(C)NCCCCCNc1cc(OC)cc2cccnc12	76.2% (active)
CCCCCCCCCCCC(=O)OCCOP(=O)(OCC)OCC	87.2% (active)
COc1cccc2c1S(=O)(=O)C(c1ccccc1)=CC2=O	99.5% (active)
CC(C)(C)c1ccc(-n2c3nc(=O)n(-c4ccccc4C(F)(F)F)c(=O)c-3cc3ccccc32)cc1	59.1%
CCOC(=O)c1cc(C)ccc1-c1ccc(C)cc1C(=O)OCC	57.6%
NC(=O)C1C(=O)c2cccc3c2C1(Br)C(Br)CCC3 (stereo not given)	99.2% (active)
COC(=O)/C(=C/C=C(c1ccccc1)c1ccccc1)N(C(C)=O)C(C)=O	99.4% (active)
O=C1c2cccc3cc([N+](=O)[O-])cc(c23)C(=O)N1O	82.7% (active)
CCNc1cc(N)[n+](CC)c2n[nH]c(/N=C/c3cc(Cl)cc(Cl)c3O)c12	88% (active)
CCOC(=O)c1[nH]c(Br)c(-c2ccc(OC)c(OC)c2)c1Br	92.1% (active)
COc1ccc(CC2=CC(=O)C(=O)C=C2C)cc1	47.4%
O=C(O)CCC/C(=N\Nc1ccccc1)C(=O)O	98.5% (active)
CC1(C)OC2C(COC(c3ccccc3)(c3ccccc3)c3ccccc3)OC(n3cnc4c(N)ncnc43)C2O1 (stereo not given)	64.9%
O=[N+]([O-])c1cnc(F)c(Br)c1	99.1% (active)
C=C(C#N)C(=O)OCC(CC)CC.C=C(C#N)C(=O)OCC(CC)CC.CS(C)=O.CS(C)=O.Nc1c(N=Nc2ccc(-c3ccc(N=Nc4cc(S(=O)(=O)[O-])c5ccccc5c4N)cc3)cc2)cc(S(=O)(=O)[O-])c2ccccc12.[Pt+2]	96.8% (active)
